# Experimental data as given in PubChem BioAssay.
# Active and inactive are the calls of the source. Unless noted, the rule behind the calls is not given here.
# How the values were obtained:
# [1] = compound effects on lung adenocarcinoma cell viability – A549, calcein-AM fluorescence, 48 h, basal, profiling panel (AID 1162); conditions: higher = more signal; note: test concentration not given here
# [2] = compound effects on differentiated 3T3-L1 adipocyte viability – cell-based, 3T3-L1 adipocytes, calcein-AM fluorescence, 48 h, basal, profiling panel (AID 1163); conditions: 3T3-L1 adipocytes viability, higher = more signal; note: test concentration not given here
# [3] = compound effects on hepatocellular carcinoma cell viability – HepG2, calcein-AM fluorescence, 48 h, basal, profiling panel (AID 1164); conditions: higher = more signal; note: test concentration not given here
# [4] = compound effects on multiple myeloma cell viability – MM1S, calcein-AM fluorescence, 48 h, basal, profiling panel (AID 1165); conditions: higher = more signal; note: test concentration not given here
# [5] = calcein-AM signal in unstimulated myeloma cells – cell-based, calcein-AM fluorescence, 48 h, PK04 Diversity Set, profiling panel (AID 1166); conditions: RPMI8226 myeloma viability, higher = more signal;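 note: cells grown under basal conditions without added stimulus; test concentration not given here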
# [6] = JC-1 mitochondrial signal, unstimulated HepG2 cells – cell-based, JC-1 fluorescence, 24 h, 100 nL compound, profiling panel (AID 1167); conditions: HepG2 mitochondrial potential, higher = more signal; note: test concentration not given here
# [7] = JC-1 mitochondrial signal, unstimulated adipocytes – cell-based, JC-1 fluorescence, 3T3-L1 adipocytes, 24 h, 100 nL compound, profiling panel (AID 1168); conditions: JC-1 mitochondrial fluorescence, higher = more signal, called active from +8 up or from −8 down; note: test concentration not given here
# [8] = JC-1 mitochondrial signal, unstimulated myeloma cells – cell-based, JC-1 fluorescence, RPMI8226, 24 h, 100 nL compound, profiling panel (AID 1169); conditions: JC-1 mitochondrial potential fluorescence, higher = more signal; note: test concentration not given here
# [9] = JC-1 mitochondrial signal, unstimulated MM1S myeloma – cell-based, JC-1 fluorescence, 24 h, 100 nL compound, profiling panel (AID 1170); conditions: MM1S mitochondrial potential, higher = more signal; note: test concentration not given here
# [10] = resazurin metabolic signal in A549 cells – cell-based, resazurin fluorescence, 24 h, PK04 Diversity Set, profiling panel (AID 1171); conditions: A549 viability, higher = more signal, called active from +8 up or from −8 down; note: test concentration not given here
# [11] = resazurin metabolic signal in HepG2 cells – cell-based, resazurin fluorescence, 24 h, PK04 Diversity Set, profiling panel (AID 1172); conditions: HepG2 viability, higher = more signal; note: test concentration not given here
# [12] = budding yeast growth changes without added modifier – OD600, strain BY4716, 24 h, basal condition, primary screen (AID 1173); conditions: S. cerevisiae BY4716 growth, OD600, 24 h; higher = more signal, called active from +8 up or from −8 down
# [13] = viability profiling in MM1S myeloma cells – cell-based, resazurin fluorescence, basal, 24 h, PK04 Diversity Set, profiling panel (AID 1174); conditions: higher = more signal, called active from +8 up or from −8 down; note: test concentration not given here
# [14] = target: Dihydroorotate dehydrogenase (quinone), mitochondrial (Plasmodium falciparum (isolate 3D7)) (UniProt Q08210); experiment: inhibition of P. falciparum DHODH – biochemical, C-terminal His tag, absorbance 600 nm, primary screen (AID 1175); conditions: PfDHODH enzyme, DCIP absorbance 600 nm; higher = more signal, called active from +8 up or from −8 down;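 note: recombinant parasite enzyme with a five histidine tag at its C terminus; test concentration not given here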
# Sequence of Dihydroorotate dehydrogenase (quinone), mitochondrial (Plasmodium falciparum (isolate 3D7)) (Q08210 whole entry, looked up): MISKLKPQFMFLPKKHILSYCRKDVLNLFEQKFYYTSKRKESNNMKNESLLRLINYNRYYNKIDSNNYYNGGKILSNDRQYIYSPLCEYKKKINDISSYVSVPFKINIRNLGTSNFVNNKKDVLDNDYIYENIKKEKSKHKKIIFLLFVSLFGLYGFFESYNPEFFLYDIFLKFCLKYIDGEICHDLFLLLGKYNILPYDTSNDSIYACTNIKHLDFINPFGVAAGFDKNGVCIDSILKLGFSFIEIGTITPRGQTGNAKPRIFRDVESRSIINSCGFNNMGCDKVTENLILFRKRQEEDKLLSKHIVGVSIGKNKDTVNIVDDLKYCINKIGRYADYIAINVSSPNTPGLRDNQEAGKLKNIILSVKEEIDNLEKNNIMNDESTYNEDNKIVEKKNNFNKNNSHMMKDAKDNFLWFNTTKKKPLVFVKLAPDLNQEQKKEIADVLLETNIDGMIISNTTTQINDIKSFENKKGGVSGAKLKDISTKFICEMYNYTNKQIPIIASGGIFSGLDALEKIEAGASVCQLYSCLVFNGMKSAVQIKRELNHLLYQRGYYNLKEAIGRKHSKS
# [15] = inhibition of PAO1 biofilm formation – strain PAO1, LB-PBS medium, absorbance 600 nm, primary screen (AID 1176); note: test concentration not given here; conditions: P. aeruginosa PAO1 growth/biofilm, A600, 12 h; higher = more signal
# [16] = growth modulation of vineyard yeast isolate – strain RM11-1a, OD600, basal, 24 h, primary screen (AID 1177);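 note: cultures grown under basal conditions with no added stressor; test concentration not given here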; conditions: S. cerevisiae RM11-1a growth, OD600, 24 h; higher = more signal, called active from +8 up or from −8 down
# [17] = growth of efflux-deficient E. coli DRC39 – strain DRC39, OD650, 24 h, E. coli filamentation inducers, primary screen (AID 1178);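 note: growth measured as culture turbidity by optical density at 650 nm; test concentration not given here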; conditions: E. coli DRC39 acrAB, higher = more signal, called active from +8 up or from −8 down
# [18] = growth of efflux-deficient E. coli DRC39 – strain DRC39, OD650, 48 h, E. coli filamentation inducers, primary screen (AID 1179);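 note: screen aims at cell division blockers that make cells filament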; conditions: E. coli DRC39 delta-acrAB growth, higher = more signal, called active from +8 up or from −8 down
# [19] = viability profiling in RPMI8226 myeloma cells – cell-based, resazurin fluorescence, basal, 24 h, PK04 Diversity Set, profiling panel (AID 1180); conditions: higher = more signal;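 note: RPMI8826 multiple myeloma cell line at 5000 cells per well; test concentration not given here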
# [20] = target: E3 ubiquitin-protein ligase XIAP (Homo sapiens) (UniProt P98170); experiment: small molecules binding XIAP protein – biophysical, small-molecule microarray, fluorescence 635 nm, primary screen (AID 1181); conditions: higher = more signal;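 note: score merges 667 nm emission and signal to noise over triplicate slides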
# Sequence of E3 ubiquitin-protein ligase XIAP (Homo sapiens) (P98170 whole entry, looked up): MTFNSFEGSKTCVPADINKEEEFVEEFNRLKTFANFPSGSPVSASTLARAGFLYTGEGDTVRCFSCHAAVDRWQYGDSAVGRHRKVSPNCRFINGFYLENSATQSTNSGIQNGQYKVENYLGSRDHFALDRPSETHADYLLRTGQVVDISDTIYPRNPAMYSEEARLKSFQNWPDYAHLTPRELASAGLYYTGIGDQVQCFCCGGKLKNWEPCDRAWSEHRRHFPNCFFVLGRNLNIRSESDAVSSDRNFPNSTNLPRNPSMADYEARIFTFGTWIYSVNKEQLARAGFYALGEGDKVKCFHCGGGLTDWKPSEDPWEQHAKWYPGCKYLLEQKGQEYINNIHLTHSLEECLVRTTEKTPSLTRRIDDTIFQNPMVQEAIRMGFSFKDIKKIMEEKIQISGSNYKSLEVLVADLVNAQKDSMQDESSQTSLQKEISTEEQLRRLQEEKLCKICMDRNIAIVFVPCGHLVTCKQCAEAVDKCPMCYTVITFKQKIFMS
SMILES,z-score [1],z-score [2],z-score [3],z-score [4],z-score [5],z-score [6],z-score [7],z-score [8],z-score [9],z-score [10],z-score [11],z-score [12],z-score [13],composite z-score [14],z-score [15],z-score [16],z-score [17],z-score [18],z-score [19],composite z-score [20]
COC(=O)C1(Cc2ccccc2)C=C2C(=C(c3ccccc3)C(=O)C2C)CN1 (stereo not given),-0.874,0.24,-0.515,-0.451,-0.91,-0.832,-1.12 (inactive),0.213,-0.291,-0.358 (inactive),-1.33,0.369 (inactive),-2.99 (inactive),-1.03 (inactive),1.04 (inactive),0.109 (inactive),-1.25 (inactive),-0.628 (inactive),-1.78,-0.217
CC1CC/C=C\[C@H]2OC34C=CCN(C(C)C)C(=O)[C@H]3N(CCCCCO)C(=O)[C@@H]4C2C(=O)O1 (stereo not given in full),1.85,0.601,0.29,1.84,-1.4,0.583,0.633 (inactive),-0.137,1.9,0.98 (inactive),0.551,-0.436 (inactive),1.46 (inactive),-1.16 (inactive),-1.28 (inactive),-0.171 (inactive),1.01 (inactive),1.07 (inactive),0.894,-0.304
CC(C)C(O)C1C=CC2C(=O)N(C)C(=O)C2N1N(c1ccccc1)c1ccccc1 (stereo not given),-0.659,-1.24,0.689,0.0007,0.0729,-0.0204,-0.291 (inactive),-0.286,-0.387,-0.391 (inactive),0.207,0.72 (inactive),-1.62 (inactive),0.85 (inactive),0.186 (inactive),0.879 (inactive),-0.841 (inactive),0.195 (inactive),-0.583,0.23
C=CCC(OC(C)=O)[C@@H]1[C@@H](N(Cc2cc3ccccc3o2)C(=O)Cc2ccc(F)cc2)c2cc(OCCCO)ccc2N1C(=O)c1ccc2ccccc2n1 (stereo not given in full),-0.153,1.2,1.09,0.466,-0.553,1.72,-0.528 (inactive),-0.131,0.288,0.642 (inactive),0.182,-0.44 (inactive),0.74 (inactive),-0.235 (inactive),0.243 (inactive),-0.176 (inactive),0.106 (inactive),0.155 (inactive),0.708,-0.217
NC(=O)NCC#Cc1ccc2c(c1)[C@]1(C(=O)N2)[C@H](C(=O)Nc2nc3ccccc3s2)[C@H]2C(=O)O[C@H](c3ccccc3)[C@H](c3ccccc3)N2[C@@H]1c1ccc(O)cc1,0.234,1.28,0.28,-0.614,0.76,-3.35,0.588 (inactive),-0.937,-1.9,1.78 (inactive),0.493,3.37 (inactive),0.917 (inactive),0.9 (inactive),2.87 (inactive),5.05 (inactive),0.296 (inactive),0.321 (inactive),-0.253,-0.0337
C=CCOC(=O)[C@H]1[C@@H]2C(=O)O[C@@H](c3ccccc3)[C@@H](c3ccccc3)N2[C@@H](c2ccc(OCCOC(=O)[C@H]3C[C@H]4C(=O)N[C@@H](CCCC[N+](C)(C)C)C(=O)N4[C@H]3c3cccc(OCCO)c3)cc2)[C@]12C(=O)Nc1ccc(I)cc12,-0.319,-0.0546,1.67,0.596,0.532,-2,-0.124 (inactive),-0.51,-1.31,0.134 (inactive),-0.346,1.44 (inactive),-0.0145 (inactive),-2.44 (inactive),4.03 (inactive),2.44 (inactive),0.186 (inactive),0.57 (inactive),0.208,-0.0373
C[C@]1(C(=O)O)c2ccccc2C(=O)N(Cc2ccccc2)[C@H]1c1ccc(CO)cc1,0.277,0.504,0.67,0.132,0.0631,1.33,0.114 (inactive),-0.768,0.161,1.08 (inactive),0.244,0.451 (inactive),0.936 (inactive),0.798 (inactive),-0.633 (inactive),1.91 (inactive),-0.0256 (inactive),-0.373 (inactive),0.988,0.013
COCCOC(=O)N1C(=O)[C@@]2(c3cc(C#CCNC(N)=O)ccc31)[C@H](C(=O)N1CCCCCCC1)[C@H]1C(=O)O[C@H](c3ccccc3)[C@H](c3ccccc3)N1[C@@H]2c1ccc(O)cc1,0.614,-0.369,-0.395,-0.787,0.337,-2.08,-0.379 (inactive),-0.216,0.444,-0.171 (inactive),-0.515,-0.129 (inactive),-0.97 (inactive),-0.376 (inactive),0.0442 (inactive),0.786 (inactive),-0.5 (inactive),-0.719 (inactive),-0.928,0.0614
CCCCN1CC=CC23O[C@@H]4/C=C\CCC(C)OC(=O)C4[C@H]2C(=O)N(CCCCCCO)[C@@H]3C1=O (stereo not given in full),-0.0164,0.736,1.11,1.79,-0.273,0.375,0.145 (inactive),0.336,-0.563,0.254 (inactive),0.634,0.14 (inactive),0.234 (inactive),-0.524 (inactive),0.109 (inactive),0.432 (inactive),0.666 (inactive),0.544 (inactive),0.981,0.0081
O=C1NC(=O)C2C1C=CC(C(O)c1ccc3c(c1)OCO3)N2Nc1ccccn1 (stereo not given),0.732,-1.11,0.641,0.0178,-0.12,-0.465,-0.0272 (inactive),0.115,-0.263,-1.67 (inactive),-0.861,-0.117 (inactive),-0.854 (inactive),0.315 (inactive),1.89 (inactive),-0.86 (inactive),0.812 (inactive),1.3 (inactive),-0.431,0.0185
COC(=O)[C@@]1(Cc2ccc(F)cc2)[C@H]2c3cc(C(=O)N4CCCC4)n(CCc4c[nH]c5ccc(OC)cc45)c3C[C@H]2CN1C(=O)c1ccccc1,-2.28,0.787,-0.906,-2.13,-4.1,1,-1.33 (inactive),-0.917,-2,-1.63 (inactive),-0.946,0.813 (inactive),-2.53 (inactive),-3.91 (inactive),3.29 (inactive),0.622 (inactive),-0.137 (inactive),-0.72 (inactive),-3.36,0.498
CC[C@@H]1[C@H]2C3C(=O)N(CC)C(=O)C3CC(=O)[C@H]2[C@H](c2ccc(C)cc2)N1S(=O)(=O)c1ccc(C)cc1 (stereo not given in full),-0.138,-0.303,-0.581,0.453,-0.144,0.248,0.438 (inactive),0.485,-1.02,-0.0875 (inactive),-0.881,0.252 (inactive),-0.25 (inactive),-0.0972 (inactive),-0.144 (inactive),0.561 (inactive),-0.339 (inactive),0.25 (inactive),-0.695,-0.119
COCCOC(=O)N1C(=O)[C@@]2(c3cc(C#CC4=CCCCC4)ccc31)[C@H](C(=O)N1CCN(c3ncccn3)CC1)[C@H]1C(=O)O[C@H](c3ccccc3)[C@H](c3ccccc3)N1[C@@H]2c1ccc(O)cc1,0.463,0.218,1.15,0.269,-0.802,-1.16,0.207 (inactive),-0.31,-1.3,-0.869 (inactive),-0.173,1.14 (inactive),-1.81 (inactive),0.332 (inactive),1.16 (inactive),1.69 (inactive),-0.766 (inactive),-0.0604 (inactive),-0.765,0.0589
